PubChem BioAssay (NCI)
Compounds without any hit were thinned out: in the full panel of roughly 83,000, 20% have a hit.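 Compound tested at a single concentration for 48 hours in 96-well plates; a percent growth value below 10 was scored as active.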 Unmarked numbers belong to inactive results. The source made the active and inactive calls.

Experiments:
Test in all cases: NCI-60 one-dose screen, 48 h (100 = growth as untreated, 0 = no growth, -100 = all killed)
Conditions in all cases: 10 µM unless noted
NCI-H23 lung = tested on: NCI-H23 lung
NCI-H226 lung = tested on: NCI-H226 lung
NCI-H322M lung = tested on: NCI-H322M lung
HOP-62 NSCLC = tested on: HOP-62 NSCLC
NCI-H460 lung = tested on: NCI-H460 lung
HOP-92 NSCLC = tested on: HOP-92 NSCLC
NCI-H522 lung = tested on: NCI-H522 lung
A549/ATCC NSCLC = tested on: A549/ATCC NSCLC
786-0 renal = tested on: 786-0 renal
COLO 205 colon = tested on: COLO 205 colon
DU-145 prostate = tested on: DU-145 prostate
K-562 leukemia = tested on: K-562 leukemia
MALME-3M melanoma = tested on: MALME-3M melanoma
MDA-MB-231 breast = tested on: MDA-MB-231 breast
RXF 393 renal = tested on: RXF 393 renal
SF-268 CNS = tested on: SF-268 CNS
SF-295 CNS = tested on: SF-295 CNS
SF-539 CNS = tested on: SF-539 CNS
UACC-257 melanoma = tested on: UACC-257 melanoma
M14 melanoma = tested on: M14 melanoma

Compound	growth (NCI-H23 lung) [%]	growth (NCI-H226 lung) [%]	growth (NCI-H322M lung) [%]	growth (HOP-62 NSCLC) [%]	growth (NCI-H460 lung)	growth (HOP-92 NSCLC) [%]	growth (NCI-H522 lung)	growth (A549/ATCC NSCLC) [%]	growth (786-0 renal)	growth (COLO 205 colon)	growth (DU-145 prostate)	growth (K-562 leukemia)	growth (MALME-3M melanoma) [%]	growth (MDA-MB-231 breast) [%]	growth (RXF 393 renal)	growth (SF-268 CNS) [%]	growth (SF-295 CNS)	growth (SF-539 CNS)	growth (UACC-257 melanoma) [%]	growth (M14 melanoma)
Cn1cc(-c2csc(-c3cn(CCCN4CCOCC4)c4ccc(F)cc34)n2)c2cccnc21	63.7	51.9	79	71.7	41%	40.8	49.5%	66.1	57.4%	51.3%	80.3%	0.484% (active)	87.4	25.1	36.1%	66.6	11.2%	57.6%	78.5	46.2%
O=C(C[C@]1(O)C(=O)Nc2ccc(Br)cc21)c1ccco1	97	92.9	93.8	106	105%	102	88.3%	104	108%	106%	106%	93.8%	84.1	98.6	108%	88.5	103%	104%	101	99.1%
COc1ccc(C(=O)Nc2ncc(Cc3ccc(Cl)cc3)s2)cc1	30.5	41.7	35.7	21.2	5.09% (active)	41.4	-16.3% (active)	17.7	17.6%	-2.86% (active)	12.6%	7.71% (active)	57.2	31.3	3.43% (active)	44.8	1.3% (active)	-22.9% (active)	46.8	-29.4% (active)
COc1ccc(C2[C@@H](Cl)C(=O)N2c2cc(OC)c(OC)c(OC)c2)cc1Cl (stereo not given in full)	34.9	59.8	40	21	5.19% (active)	33.6	-28.7% (active)	14.8	5.5% (active)	-50.2% (active)	6.13% (active)	5.8% (active)	69.1	33.5	-2.33% (active)	26.1	8.96% (active)	9.09% (active)	31.5	-4.46% (active)
O=C1NC(=O)C(c2coc3cc(Br)ccc23)=C1c1c[nH]c2ccccc12	77.5	67.2	77.7	38.9	19.5%	70.4	51.1%	33.5	69.5%	35.1%	65.1%	11.5%	66.2	59.4	75.3%	43.1	71.1%	64.7%	72	31.5%
COC(=O)/C(CCC=C(C)C)=C1\[C@@H](OC(C)=O)C[C@@]2(C)[C@H]1C/C(=N/O)[C@H]1[C@@]3(C)CC/C(=N\O)[C@@H](C)[C@@H]3CC[C@@]12C	99.5	96.8	109	105	105%	95.4	-57.1% (active)	94	96.3%	106%	106%	83.6%	119	86.5	104%	89.1	101%	89.4%	118	98.6%
Cc1ccc(NC(=O)c2sc3nc(C)c(C(O)c4ccccc4)cc3c2N)cc1 (stereo not given)	26.4	57.4	56.8	31.2	2.88% (active)	58.8	7.09% (active)	22.7	40.3%	-15.8% (active)	23.9%	6.23% (active)	49.1	15.9	39.3%	49.5	4.89% (active)	-4.25% (active)	60.2	16.3%
Nc1c(C(=O)Nc2cccc3ncccc23)sc2nc3c(cc12)CN(Cc1ccccc1)CC3	67.7	77.2	83	73.1	84.3%	74.1	55.8%	90.3	88.1%	112%	93.9%	34.8%	76.2	75.3	80.8%	84.6	67.5%	88.7%	69.2	90.1%
